# Rows were chosen to be rich in hits. Some 1.8% of all compounds tested hit in one or more screens of this group.
# GRP78 ERSR act – qHTS for Inducers of the Endoplasmic Reticulum Stress Response (ERSR) in Human Glioma: qHTS. U87-MG GRP78 promoter luciferase reporter, 16 h. Potency, µM, without a hit: at the top dose activation, most hits filed as activators. 0.02% of 420,000 active. AID 602332, 2012; further: potency means the concentration at half of the fitted maximal effect; series mostly up to about 76 µM; % of control where 0% means no effect; nearly all actives have a fitted effect of over 35% in size
#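 ERSR induction read as luciferase luminescence (Bright-Glo, 10 min at room temperature) in stably transfected human U87-MG glioma cells exposed to compounds for 16 h, using GRP78 as sensor.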
# TCR activator – Activators of T cell receptors: qHTS campaign; primary human leukocytes, anti-CD3, IL-2 HTRF, 48 h; 330,000 tested, under 10 active; Potency, µM (top dose mostly 9.22 µM), for inactives: at the top dose activation of IL-2 secretion, most hits filed as activators; further: % of control where 0% means no effect
#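 IL-2 release read by HTRF sandwich (Eu cryptate donor, d2 acceptor, 665 nm emission) after 48 hr exposure of primary human leukocytes to compound together with anti-CD3 beads in the absence of co-stimulatory signals.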
# Mito fusion yeast – qHTS Assay for Small Molecule Inhibitors of Mitochondrial Division or Activators of Mitochondrial Fusion; S. cerevisiae fusion-defective mutant growth rescue, CellTiterGlo 48 h; Potency, µM (titrated, usually from 46.1 µM), without a hit: top-dose growth rescue (activation), hits mostly activators; 0.23% of 320,000 active; AID 485298, 2010; further: potency means the concentration at half of the fitted maximal effect; % of control where 0% means no effect; nearly all actives have a fitted effect of over 45% in size
#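 S. cerevisiae fusion-defective temperature-sensitive mutants (e.g. fzo1-1, mgm1-5) grown 48 h at 37C in YPEG (ethanol/glycerol non-fermentable) medium with 23 nl compound per well; growth rescue read as CellTiterGlo luminescence.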
# AT treatment – qHTS Assay for Identifying a Potential Treatment of Ataxia-Telangiectasia. 0.19% of 320,000 active. F2112 A-T fibroblasts, KAP-1 phosphorylation AlphaLISA; neocarzinostatin DNA damage 30 min before lysis. AID 485349, 2010. Potency, µM (series often up to 57.5 µM), without a hit: top-dose activation, actives largely listed as activators; further: potency means the concentration at half of the fitted maximal effect; % of control where 0% means no effect; nearly all actives have a fitted effect of over 45% in size
#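 hTERT-immortalized A-T patient fibroblasts (F2112), 500 cells/well in OPTI-MEM, 1% FBS, got compounds for 60 min, then NCS for 30 min at 37C. Lysates were then assayed for phospho-KAP-1 by AlphaLISA (anti-pKAP1 donor, anti-KAP1 acceptor beads), 6 hr at 25C.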
# ClpP mod – qHTS Assay for Activators of ClpP; purified B. subtilis ClpP, FRET peptide cleavage, 20 min; Potency, µM (highest dose often 57.5 µM), inactives show at the top dose activity change, negative = active; 1.9% of 340,000 active; active means well fitted falling curve with a large enough effect; inconclusive means small, poorly fitted or top-dose-only effect; inactive means no such curve, though single readings can be large or run the other way; further: potency means the concentration at half of the fitted maximal effect; the source files actives as falling curves though it sought activators and does not explain the sign; nearly all actives have a fitted effect of over 65% in size
# Target sequence (P80244 whole entry, looked up): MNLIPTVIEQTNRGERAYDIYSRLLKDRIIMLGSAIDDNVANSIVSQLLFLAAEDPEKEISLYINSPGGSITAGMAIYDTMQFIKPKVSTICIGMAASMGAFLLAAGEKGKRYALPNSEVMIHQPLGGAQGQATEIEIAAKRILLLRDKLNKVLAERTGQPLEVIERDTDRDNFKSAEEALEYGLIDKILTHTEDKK
#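 ClpP 10 microg/mL final, pH 8 Tris/KCl buffer with BSA, glycerol, Tween-20; compound pinned in; FRET-FV substrate; RT 20 min; Ex320/Em430; ΔFRET vs ADEP 5.8 microM, DMSO, no enzyme.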
# MBNL1 CUG block – qHTS Assay for Inhibitors of MBNL1-poly(CUG) RNA binding; AID 2675, 2010; TR-FRET MBNL1-His/biotin-(CUG)12 binding, 665/545 ratio; Potency, µM (series often up to 57.5 µM), for inactives: at the highest dose activity change, negative = inhibition, most hits filed as inhibitors; 0.036% of 280,000 active; active means well fitted inhibition curve with a large enough effect in the signal ratio, with a control signal flat, not every such curve was filed as active; inconclusive means small, poorly fitted or top-dose-only effect, or effect the other way, or a change in a side signal; inactive means no such curve, though single readings can be large or run the other way; the % refers to the signal ratio; further: potency means the concentration at half of the fitted maximal effect; on the % scale 0 is the no-effect control and ±100 the full control effect
# Target sequence (Q9NR56 whole entry, looked up): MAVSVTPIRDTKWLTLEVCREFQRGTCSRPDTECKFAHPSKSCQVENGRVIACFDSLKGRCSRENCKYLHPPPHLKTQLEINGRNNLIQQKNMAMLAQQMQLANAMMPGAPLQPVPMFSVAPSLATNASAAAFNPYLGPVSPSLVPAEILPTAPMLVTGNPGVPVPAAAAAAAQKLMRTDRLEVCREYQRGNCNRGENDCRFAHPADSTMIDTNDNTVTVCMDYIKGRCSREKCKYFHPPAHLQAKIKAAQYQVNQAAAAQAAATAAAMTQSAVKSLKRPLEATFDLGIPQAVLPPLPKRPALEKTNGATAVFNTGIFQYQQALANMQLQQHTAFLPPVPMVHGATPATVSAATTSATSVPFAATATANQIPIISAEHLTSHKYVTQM
#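 TR-FRET readout: Ex 340 nm, 665/545 nm emission ratio, normalized to buffer-only (basal) and MBNL1-(CUG)12 controls. Complex of MBNL1-His with Biotin-(CUG)12, compounds 92 nM–58 uM, incubated 60 min at room temperature.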
# * hit, by the source's call; i = inactive; ? = inconclusive; / = not tested or not shown; ! = not confirmed by another sample; [ ] = remark or other dose. Unless noted, the call rests on the fitted dose curve; in most records, active means well fitted curve in the direction sought with a large enough effect; inconclusive means small, poorly fitted or top-dose-only effect, or another doubt; inactive means no such curve, though single readings can be large; an effect the other way counts as inactive or inconclusive.
SMILES,GRP78 ERSR act,TCR activator,Mito fusion yeast,AT treatment,ClpP mod,MBNL1 CUG block
O=C1Oc2ccccc2C(=O)C1C(CC(O)c1ccc(-c2ccc(Br)cc2)cc1)c1ccccc1 (stereo unspecified),-0.6%,/,/,/,/,/
CC(C)(C)C(=O)C(Cc1ccccc1Cl)n1cncn1 (stereo unspecified),-5.6%,0.5%,6.7%,3.7%,0.1%,-4.2%
CC1CCC/C(=C\Nc2ccc3c(c2)OCO3)C1=O (stereo unspecified),2.3%,4.3%,0.0%,6.2%,-0.9%,7.7%
C[C@@H](CN1CCC(Cc2ccccc2)CC1)[C@@H](O)c1ccc(O)cc1,-3.7%,-3.9%,23.1µM*!,-4.8%,0.6%,/
CC(C)(C)N1C(=O)c2ccc(C(=O)Nc3ccc(-c4nc5ccccc5[nH]4)cc3)cc2C1=O,?,-21.5%[46.1 µM],-5.8%,/,?,-13.1%
O=Cc1ccc(N2N=C(c3ccccc3)CC2c2ccccc2)cc1 (stereo unspecified),-0.9%,-10.0%,8.91µM*,33.7%,3.8%,12.8%
CC1=CC23C(=O)C(C=C(CO)[C@@H](O)[C@]2(O)[C@H]1O)[C@H]1[C@@H](C[C@H]3C)C1(C)C (stereo partly specified),-1.5%,/,/,/,/,/
O=C(Nc1nc(-c2ccco2)c(-c2ccco2)s1)c1c(F)cccc1Cl,-4.4%,/,12.6µM*,1.3%,-7.7%,/
Cc1cc(C)c(OCC(=O)Nc2ccc(NC(=O)c3ccco3)cc2)c([N+](=O)[O-])c1,-1.4%,3.5%[46.1 µM],20.1%,0.3%,31.6µM*,7.9%[11.5 µM]
COC(=O)c1ccc2ccn(CC(=O)NC3CCCCC3)c2c1,-4.6%,-5.0%,0.4%,-7.9%,8.91µM*,18.1%
O=C(Nc1cccc2ccccc12)N1CCN(c2ccccc2)CC1,-1.3%,-4.8%,-4.3%,-7.3%,-7.1%,0.8%
O=c1oc2ccccc2cc1-c1csc(Cc2nc(-c3ccc(Cl)cc3)cs2)n1,-5.1%,-2.1%[46.1 µM],-1.3%,4.2%,2.6%,0.8%
O=C(Nc1ncn[nH]1)c1ccc(Cl)c(S(=O)(=O)Nc2ccc(Cl)cc2)c1,-0.9%,7.4%[46.1 µM],-0.2%,-3.7%,31.6µM*,0.7%
CCCc1nc(-c2cc3ccc(C)cc3[nH]c2=O)no1,-0.6%,-0.4%[46.1 µM],4.9%,0.9%,28.2µM*,?
CCCC[C@H]1CCCO[C@@](C(=O)NCc2ccccn2)(C(F)(F)F)C1,-2.7%,/,/,/,/,/
CNC(=O)c1cc(C)c(-c2ccccc2)s1,6.3%,/,13.7%,7.8%,31.6µM*,?
COCCn1c(=O)c(-c2cn(C)c3ccccc23)nc2cnc(Oc3ccc(OC)cc3)nc21,-4.2%,/,/,/,/,/
COc1cccc(C2CC(c3cccs3)=NN2C(=O)CSc2nc3ccccc3o2)c1OC (stereo unspecified),-1.2%,1.5%[46.1 µM],-11.6%,-1.0%,8.91µM*,-1.5%
COc1ccc(-n2nc3cc(C)c(NC(=O)c4cccnc4)cc3n2)cc1,4.1%,0.9%,-0.4%,0.7%,25.1µM*,5.9%
CCS(=O)(=O)c1nc2ccccc2n1CC(=O)Nc1ccccc1C(=O)OC,-4.1%,/,/,/,48.8%,/
COc1ccc(/C=N/N=C2/NC(=O)C(CC(=O)NC(C)C)S2)cc1 (stereo unspecified),-2.8%,13.8%,-0.2%,-0.3%,14.1µM*,-1.1%
Nc1cc(-c2ccccc2)ccc1O,0.8%,4.5%,1.4%,3.9%,31.6µM*,6.7%
CCN(CC)C(=O)Sc1cccc2cccnc12,-1.8%,-1.5%,-3.4%,-2.6%,28.2µM*,3.5%
Cc1ccc2c(c1)-c1c(cnc3cc(-c4ccc(F)cc4)nn13)CO2,-1.5%,/,/,/,-1.3%,/
Cc1cnc2c(C)cccc2c1/C=C/c1ccc(N(C)C)cc1,-3.6%,/,/,/,0.5%,/
SMILES,GRP78 ERSR act,TCR activator,Mito fusion yeast,AT treatment,ClpP mod,MBNL1 CUG block
CCOC(=O)CSc1cccc2cccnc12,2.9%,-1.5%[46.1 µM],-1.1%,9.4%,15.8µM*,17.1%
CC(C)(C)C(O)C(Cc1ccccc1Cl)n1cncn1 (stereo unspecified),?,1.7%,10µM*,1.5%,-0.9%,-4.7%
CC(=O)OCC(=O)[C@H]1CC[C@H]2[C@@H]3CCC4=CC(=O)CC[C@]4(C)[C@H]3CC[C@]12C,-1.5%,-8.5%,12.5%,13.4%,-4.1%,-1.4%
Cc1ncc2c(c1CNC(=O)/C=C/c1cccs1)CCN(C(=O)C1CC(=O)OC13CCCCC3)C2 (stereo unspecified),-2.8%,/,/,/,/,/
COc1cc(-c2nc3c(c(C)nn3-c3ccccc3)c3cc(OC)c(OC)cc23)ccc1O,-3.7%,-4.6%,2.0%,11.4%,7.94µM*,-2.1%
CCN(CC(=O)N1CCOCC1)S(=O)(=O)c1cc(Cl)ccc1Cl,-4.9%,0.4%,2.4%,-1.8%,31.6µM*,-3.5%
CC(C)C[C@H](NC(=O)[C@H](CC(C)C)NC(=O)[C@@H](Cc1c[nH]c2ccccc12)NC(=O)[C@H](Cc1ccccc1)NC(=O)[C@@H](Cc1c[nH]c2ccccc12)NC(=O)[C@H](CCC(N)=O)NC(=O)[C@H](CCC(N)=O)NC(=O)[C@@H]1CCCN1C(=O)[C@H](CCCCN)NC(=O)[C@@H]1CCCN1C(=O)[C@@H](CCCNC(=N)N)NC(=O)[C@@H]1CCCN1C(=O)CNC(=O)[C@H](CC(C)C)NC(=O)[C@H](CC(C)C)NC(=O)[C@H](Cc1ccc(O)cc1)NC(=O)CNC(=O)[C@H](C)NC(=O)[C@H](CO)NC(=O)[C@H](CC(N)=O)NC(=O)[C@H](CC(C)C)NC(=O)[C@@H](NC(=O)[C@H](Cc1c[nH]c2ccccc12)NC(=O)CN)[C@@H](C)O)C(N)=O,-1.9%,/,/,/,/,/
O=C(/C=C/c1ccc(O)c(O)c1)OCCc1ccccc1,?,-12.2%,2.59µM*,/,-5.5%,/
COc1ccc(NC(=O)COc2ccccc2C(=O)Nc2ccccc2)cc1,-3.9%,/,/,/,-0.5%,/
Cc1cccc(-c2noc(-c3cc4ccccc4oc3=O)n2)c1,-0.3%,-3.5%,-0.3%,-2.1%,8.91µM*,10.7%
O=C(O)C(S)[C@@H](S)C(=O)O (stereo partly specified),-3.5%,/,/,/,/,/
COc1ccccc1C1CN(Cc2cccc3nccnc23)Cc2ccccc2O1 (stereo unspecified),-2.4%,/,/,/,/,/
COc1ccc(C(=O)N(Cc2cc3cccc(C)c3nc2N(C)C)CC2CCCO2)cc1 (stereo unspecified),-2.0%,/,/,/,/,/
CCOc1ccc2c(C)nc(NC3=NC(C)(C)C=C(C)N3)nc2c1,-8.3%,-5.8%[46.1 µM],-2.8%,-12.2%,3.98µM*,-2.7%
COc1ccccc1CN1CCCC(n2cc(C(=O)N3CCCCC3)nn2)C1 (stereo unspecified),-4.4%,/,/,/,/,/
CN(C)C(=O)c1ccc(-c2nc(NCc3cccnc3)c3ccccc3n2)cc1,-0.8%,/,/,/,/,/
